Bioassay records deposited in PubChem by The Scripps Research Institute Molecular Screening Center.
HTR5A inv ag = HTR5A inverse agonists in luminescence cell assay, primary screen, counter-screen for OPRM1-OPRD1 heterodimer inverse agonist project, full-deck HTS; 5-hydroxytryptamine receptor 5A (Homo sapiens), P47898; HTR5A cell line, inverse agonism; inhibition, % at 9.3 µM; 0.083% of 340,000 active; in the data active means inhibition mostly above about 23%, no sharp cut-off; inactive means mostly below about 18%
MOR-DOR inv ag = inverse agonists of MOR-DOR heterodimerization, primary screen, cell-based, luminescence; Mu-type opioid receptor (Homo sapiens) + Delta-type opioid receptor (Homo sapiens), …; cell-based MOR-DOR heterodimer luminescence, inverse agonism; inhibition, % at 9.3 µM; 0.21% of 340,000 active; in the data active means inhibition above about 22%, passing the limit was not always enough
Target sequence (P35372 whole entry, looked up): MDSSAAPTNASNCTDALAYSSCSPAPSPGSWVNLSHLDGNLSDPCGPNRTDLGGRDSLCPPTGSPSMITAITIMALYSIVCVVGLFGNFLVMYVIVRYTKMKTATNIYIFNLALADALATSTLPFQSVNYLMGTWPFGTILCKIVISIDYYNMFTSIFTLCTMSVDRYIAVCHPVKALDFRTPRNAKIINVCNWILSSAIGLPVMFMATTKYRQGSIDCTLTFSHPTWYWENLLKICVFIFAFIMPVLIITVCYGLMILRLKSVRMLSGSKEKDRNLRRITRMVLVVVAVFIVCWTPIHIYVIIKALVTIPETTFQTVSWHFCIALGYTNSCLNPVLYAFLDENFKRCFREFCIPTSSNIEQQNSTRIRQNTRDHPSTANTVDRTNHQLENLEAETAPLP
Target sequence (P41143 whole entry, looked up): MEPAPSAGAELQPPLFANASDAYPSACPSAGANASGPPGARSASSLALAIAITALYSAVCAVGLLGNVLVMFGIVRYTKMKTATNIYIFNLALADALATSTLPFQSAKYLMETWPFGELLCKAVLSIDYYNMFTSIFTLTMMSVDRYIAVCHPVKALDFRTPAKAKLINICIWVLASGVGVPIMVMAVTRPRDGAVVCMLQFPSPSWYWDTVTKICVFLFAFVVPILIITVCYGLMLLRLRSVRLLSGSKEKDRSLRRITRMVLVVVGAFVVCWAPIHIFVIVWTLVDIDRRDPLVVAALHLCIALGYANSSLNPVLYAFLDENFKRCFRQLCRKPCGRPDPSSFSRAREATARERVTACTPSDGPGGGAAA
OPRM1-OPRD1 ag = agonists of OPRM1-OPRD1 heterodimerization, primary screen, cell-based, luminescence. 0.3% of 340,000 active. activation, % at 9.3 µM. cells. Mu-type opioid receptor (Homo sapiens) + Delta-type opioid receptor (Homo sapiens), …; in the data active means activation above about 18%
HTR5A ag ctr = HTR5A agonists in luminescence cell assay, primary screen, counter-screen for OPRM1-OPRD1 heterodimer agonist project, full-deck HTS | AID 504692, 2011 | 0.61% of 340,000 active | cell-based | activation, % at 9.3 µM; in the data active means activation mostly above about 9.5%, no sharp cut-off; inactive means mostly below about 7.6%
HTR2A ag = mouse Htr2a agonists via beta-arrestin recruitment, primary screen, cell-based, luminescence; 5-hydroxytryptamine receptor 2A (Mus musculus), P35363; CHO-K1 mHTR2A beta-arrestin complementation; percent of 30 µM serotonin response; activation, % at 7.6 µM; 0.66% of 360,000 active;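 active means activation above a run cutoff, the mean activation of all tested compounds plus 3 SD, cut at about 14% in these data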
Large screens that a line does not name were inactive. Compounds with a hit are over-represented: about 1.6% of the library has one in this group of screens.

C#CC(=O)N(c1cccc(OC)c1)C(C(=O)NC1CCCC1)c1cccs1 (stereo not drawn)	OPRM1-OPRD1 ag 28, HTR5A ag ctr 28
Cc1cccc(NC(=O)c2cc(C)nc3ccccc23)c1	HTR5A ag ctr 14.2
COC(=O)[C@]12CCCCC=C1N(Cc1ccco1)C(=O)[C@H](CC(=O)NCCC(C)C)C2	none (no result: HTR5A inv ag, MOR-DOR inv ag, OPRM1-OPRD1 ag, HTR5A ag ctr)
COc1ccc(CN2C(=O)CN(S(C)(=O)=O)CC2(C)C(=O)Nc2c(C)cccc2C)cc1 (stereo not drawn)	none (no result: HTR5A inv ag, MOR-DOR inv ag, OPRM1-OPRD1 ag, HTR5A ag ctr)
CC(C)c1ccccc1NC(=S)NC1CCN(Cc2ccccc2)CC1	HTR5A ag ctr 11
COc1ccc(C(C(=O)NC2CCCCC2)N(C(=O)CCl)c2ccc(Cl)cc2)cc1 (stereo not drawn)	OPRM1-OPRD1 ag 89.3, HTR5A ag ctr 65.7
Cc1cc(C(=O)CSc2ncnc3ccccc23)c(C)n1C1CC1	none
Cc1ccc(-c2cc(-c3ccccc3)nc(NN)n2)cc1	HTR5A inv ag 33, MOR-DOR inv ag 43
CS(=O)(=O)c1ncc(Cl)c(C(=O)Nc2ccc3ccccc3c2)n1	MOR-DOR inv ag 57
O=S1(=O)CC(N2CCCC2)CN1Cc1cn(Cc2ccc(F)cc2)nn1 (stereo not drawn)	none (no result: HTR5A inv ag, MOR-DOR inv ag, OPRM1-OPRD1 ag, HTR5A ag ctr)
FC(F)(F)c1cccc(NC(=S)N2CCN(c3cccc(C(F)(F)F)c3)CC2)c1	HTR2A ag 15
C/C(=N/NS(=O)(=O)c1cccc([N+](=O)[O-])c1)c1c[nH]c2ccccc12	none
O=C(c1cccs1)c1no[n+]([O-])c1C(=O)c1cccs1	none
COc1ccc(-c2csc(C(O)c3ccc(F)c(F)c3)n2)cc1 (stereo not drawn)	none (no result: HTR5A inv ag, MOR-DOR inv ag, OPRM1-OPRD1 ag, HTR5A ag ctr)
COc1ccc(NC(=O)c2c(N)no[n+]2[O-])cc1	none
C=CCn1c(SCC(=O)Nc2ccc(C(=O)OC(C)C)cc2)nnc1-c1cccs1	HTR5A ag ctr 9.0
CCc1nnc(NC(=O)CSc2ccc(-c3nc4ccccc4[nH]3)cn2)s1	none
O=C(On1c(-c2ccccc2)nc2ccccc2c1=O)c1ccco1	none
O=C1C(Cc2ccccc2)Nc2ncnc(N3CCN(c4ccccc4)CC3)c2N1Cc1ccc(Br)cc1 (stereo not drawn)	HTR5A inv ag 59.4, MOR-DOR inv ag 67.5
COc1ccc(NC(=O)c2[nH]c(C)c(C(C)=O)c2C)cc1	HTR5A ag ctr 12
O=C(CC(NC(=O)c1ccccc1Cl)c1ccccc1)NC1=NCCS1 (stereo not drawn)	none
Cc1ccc2c(c1)C(CCN)C(=O)N2Cc1ccccc1 (stereo not drawn)	HTR5A inv ag 57, MOR-DOR inv ag 65
N#Cc1c(N)[nH]c(C(=O)c2ccccc2)c1-c1ccccc1Br	none (no result: HTR5A inv ag, MOR-DOR inv ag, OPRM1-OPRD1 ag, HTR5A ag ctr)
Cc1cc(NC(=O)CSc2nccn2C)n(-c2ccccc2)n1	HTR5A ag ctr 14
Cc1cc(C)n2nc(NCc3cccc(Br)c3)nc2n1	HTR5A ag ctr 12
O=C(NCc1ccccc1)N1CCN(c2ccc(Cl)c(Cl)c2)CC1	HTR2A ag 18.2
CC(C)CC1NC(=O)N(CC(=O)Nc2ccc3c(c2)OCCO3)C1=O (stereo not drawn)	HTR5A ag ctr 11
O=C1NC[C@@H](CCCCN2C[C@H](Cc3ccc(O)cc3)N(CC3CCCCC3)C(=O)C2=O)N(CCc2ccccc2)C1=O	none (no result: HTR5A inv ag, MOR-DOR inv ag, OPRM1-OPRD1 ag, HTR5A ag ctr)
COC(=O)CCC/C=C1/SCC(NC(=O)c2ccccc2)C1O (stereo not drawn)	none
Cc1ccc(-c2noc(CCC(=O)NCc3ccccc3CN3CCOCC3)n2)cc1	HTR5A ag ctr 14
O=[N+]([O-])c1ccccc1/C=C/C=N/n1c(-c2ccccc2)n[nH]c1=S	HTR5A ag ctr 13
COc1cc(C)ccc1S(=O)(=O)NC(=O)C1(C)CCN1C(=O)Cc1ccc(Cl)cc1Cl (stereo not drawn)	none (no result: HTR5A inv ag, MOR-DOR inv ag, OPRM1-OPRD1 ag, HTR5A ag ctr)
O=S(=O)(Nc1ccc(-c2ccc3nncn3n2)cc1)c1ccccc1F	none
CCCS(=O)(=O)NC(=O)C1(C)CCN(C(=O)c2cc(F)ccc2C)C1 (stereo not drawn)	none (no result: HTR5A inv ag, MOR-DOR inv ag, OPRM1-OPRD1 ag, HTR5A ag ctr)
COc1ccccc1CNCC(=O)Nc1ccc(C#N)cc1	none
CCN(CC)C(=O)c1ccc2sc([C@@H]3O[C@H](CO)[C@H](O)[C@H](O)[C@H]3O)nc2c1	none (no result: HTR5A inv ag, MOR-DOR inv ag, OPRM1-OPRD1 ag, HTR5A ag ctr)
O=C(NCC(F)(F)F)C1C(=O)Nc2ccccc2C(=O)N1Cc1ccccc1 (stereo not drawn)	none (no result: HTR5A inv ag, MOR-DOR inv ag, OPRM1-OPRD1 ag, HTR5A ag ctr)
COc1ccc(N(C(=O)CCl)C(C(=O)NCCc2ccccc2)c2cccs2)cc1 (stereo not drawn)	OPRM1-OPRD1 ag 68, HTR5A ag ctr 55
CCN(CC)S(=O)(=O)c1ccc2nnn(O)c2c1	none
CCOC(=O)C1C(C(=O)OCC)C(C)(C)C1N(C)C (stereo not drawn)	none (no result: HTR5A inv ag, MOR-DOR inv ag, OPRM1-OPRD1 ag, HTR5A ag ctr)
CCC1Oc2ccccc2N(CC(=O)N2CC(C)CC(C)C2)C1=O (stereo not drawn)	none (no result: HTR5A inv ag, MOR-DOR inv ag, OPRM1-OPRD1 ag, HTR5A ag ctr)
COc1ccc2[nH]c3c(c2c1)CCNC3c1ccc([N+](=O)[O-])o1 (stereo not drawn)	none
CCCCNc1cc(=O)n(C)c(=O)n1C	HTR2A ag 14.9
COc1ccc2[nH]cc(CCNC(=O)c3ccc4ccccc4n3)c2c1	HTR5A ag ctr 14
OC(COCc1cccs1)CN1CCN(c2ccccc2Cl)CC1 (stereo not drawn)	none
C/C(=N/NS(=O)(=O)c1ccccc1)c1c[nH]c2ccccc12	HTR5A ag ctr 12
CCN1CCN(C(CNS(=O)(=O)c2ccc(Br)cc2)c2cccnc2)CC1 (stereo not drawn)	HTR5A ag ctr 12
Cn1nc(C(=O)Nc2cccc(C(=O)NC3CC3)c2)c2ccccc2c1=O	none
COC(=O)[C@]12CCCCC=C1N(CCC1=CCCCC1)C(=O)[C@H](CC(=O)NCc1ccccc1)C2	none (no result: HTR5A inv ag, MOR-DOR inv ag, OPRM1-OPRD1 ag, HTR5A ag ctr)
COc1ccc(-c2cc(C(=O)NC(C)c3ccccn3)c3ccccc3n2)cc1OC (stereo not drawn)	HTR2A ag 20.1
COc1cccc(-c2cc(C(=O)Nc3ccncc3)c3ccccc3n2)c1	HTR5A ag ctr 13.7
CCC1Nc2ncnc(N3CCN(c4ccccc4)CC3)c2N(Cc2ccc(OC)cc2)C1=O (stereo not drawn)	HTR5A inv ag 51.8, MOR-DOR inv ag 57.3
CC(C)(C)c1cc(CCC(=O)NNC(=S)NC(=O)c2ccccc2)cc(C(C)(C)C)c1O	HTR5A inv ag 82.2, MOR-DOR inv ag 67.5
COc1cc(NC(=O)Nc2cccn3nc(COCCO)nc23)cc(OC)c1OC	none (no result: HTR5A inv ag, MOR-DOR inv ag, OPRM1-OPRD1 ag, HTR5A ag ctr)
COc1ccc2oc(C(=O)N3CCN(c4ncccn4)CC3)c(C)c2c1	none
O=C1c2[nH]nc(-c3ccccc3O)c2C(c2cccc(Cl)c2)N1Cc1ccco1 (stereo not drawn)	HTR5A ag ctr 14.1, HTR2A ag 14.8
O=C(Nc1ccc(F)cc1)C(c1cccc(F)c1)N1CCN(c2ccncc2)CC1 (stereo not drawn)	none (no result: HTR5A inv ag, MOR-DOR inv ag, OPRM1-OPRD1 ag, HTR5A ag ctr)
CC1CCC(C(C)C)C(OC(=O)Cn2c(-c3ccc(Cl)cc3)[n+](C)c3ccccc32)C1 (stereo not drawn)	none
Cc1c(-c2ccc(OCCN3CCOCC3)cc2)c(=O)oc2ccc3ccccc3c12	none (no result: HTR5A inv ag, MOR-DOR inv ag, OPRM1-OPRD1 ag, HTR5A ag ctr)
